# PubChem BioAssay (NCI)
# About 79,000 compounds went through this panel and 15% of them were active in at least one assay; those are over-represented in the sample as a whole. Unmarked numbers belong to inactive results. Activity calls are given as the source filed them. Cut-off read from the data, not from the text of the source: active = growth inhibition above about 70%; inactive = the rest.
# Tests used:
# [1] = NCI Yeast Anticancer Drug Screen. Data for the rad50 strain (AID 155);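 note: 0% = growth of vehicle-only cultures of the same strain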; conditions: S. cerevisiae rad50 strain growth inhibition; at 50.0 µM; stronger effect = higher value
# In short: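 Genetically altered yeast (DNA repair pathway); compound treatment; growth inhibition vs vehicle ctrl.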
# [2] = NCI Yeast Anticancer Drug Screen. Data for the mec2-1 strain (AID 157); conditions: S. cerevisiae mec2-1 strain, at 50.0 µM, stronger effect = higher value
# In short: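 Readout is yeast growth inhibition, normalised to vehicle-treated controls, in the mec2-1 strain exposed to compound.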
# [3] = NCI Yeast Anticancer Drug Screen. Data for the sgs1 mgt1 strain (AID 161);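 note: 0% = growth of cultures given vehicle only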; conditions: S. cerevisiae sgs1 mgt1 strain, at 50.0 µM, stronger effect = higher value
# In short: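 Growth of a repair-deficient yeast mutant was monitored after compound treatment and expressed as inhibition relative to vehicle-treated cultures.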
# [4] = NCI Yeast Anticancer Drug Screen. Data for the cln2 rad14 strain (AID 165);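 note: 0% = growth equal to vehicle treated cultures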; conditions: S. cerevisiae cln2 rad14 strain, at 50.0 µM, stronger effect = higher value
# In short: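 Relative to vehicle controls, growth inhibition of compound-treated cln2 rad14 yeast was recorded.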
# [5] = NCI Yeast Anticancer Drug Screen. Data for the bub3 strain (AID 167); conditions: S. cerevisiae bub3 mutant strain, at 50.0 µM, stronger effect = higher value
# In short: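 Yeast carrying a defined mutation is treated with each compound, and growth is compared with that of vehicle-exposed cells to give inhibition.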
# [6] = NCI Yeast Anticancer Drug Screen. Data for the mlh1 rad18 strain (AID 175); conditions: S. cerevisiae mlh1 rad18 strain growth inhibition; at 50.0 µM; stronger effect = higher value
# In short: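 Test agents were incubated with a yeast strain of defined genotype (DNA damage repair defect). Inhibition of growth was derived by comparison with vehicle-exposed cultures.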
Structure (SMILES),growth inhibition [1],growth inhibition [2],growth inhibition [3] [%],growth inhibition [4],growth inhibition [5] [%],growth inhibition [6] [%]
O=Cc1c(O)ccc2ccc3ccccc3c12,16.1%,7.25%,10.1,-32.7%,-7.7,16.4
CCc1n[nH]c(=O)n1NC(=O)/C=C\C(=O)O,-12.2%,-16.1%,-23.9,-17.7%,-10.7,-25.5
[O-][n+]1c(CN2CCCCC2)nc2cccc3c2c1-c1ccccc1-3,33.4%,12.3%,-3.5,-8.55%,20.6,13.1
CC(=O)c1ccc(C2CCC[C@H]2c2ccc(C(C)=O)cc2)cc1 (stereo not given in full),4.15%,-1.55%,1.75,-40.2%,9.3,-16.4
CCCCCCc1cc2c(C)c(C)c(=O)oc2cc1OCCCOc1cc2oc(=O)c(C)c(C)c2cc1CCCCCC,-17.9%,-24.9%,-12.5,35.5%,-11.8,-46.3
CC1C=CC(C)c2c(-c3ccccc3)oc(-c3ccccc3)c21 (stereo not given),17%,8.6%,-1.5,-2.6%,-0.4,9.7
Cn1c(NC(=O)C(=O)NC23CC4CC(CC(C4)C2)C3)nc2ccccc21,-1.9%,-11.4%,-9.7,5.8%,-7.25,8.55
CC(=O)Nc1ccc(S(=O)(=O)N/N=C\CC(C)C)cc1,-19.4%,-14.2%,-26.2,-6.95%,-46,-27.2
CC(=O)NC1C(SC(=O)NCCCl)OC(COC(C)=O)C(OC(C)=O)C1OC(C)=O (stereo not given),-7.75%,-8.6%,-3.2,-16.8%,-27.3,-4.3
COc1ccc(NC(=O)CC(O)c2cccc(N)c2)cc1 (stereo not given),22.3%,-26.4%,26.3,7.1%,25.1,12.5
C=CC(C)(C)/C=C/C=O,-18.8%,-15.1%,-12.1,5.65%,24.6,-32.1
c1ccc(OCCSCCCCCCCCCCSCCOc2ccccc2)cc1,-5.85%,-11.8%,-25.6,-12.6%,-28.6,-24.5
C=C1CC[N+]2(CCCCCC)CCCC12 (stereo not given),2.5%,27.4%,11.3,-1.4%,25.4,21.6
O=S(=O)(O)C(Cc1nc2ccccc2[nH]1)S(=O)(=O)OCCC1S(=O)(=O)OCCOS1(=O)=O (stereo not given),0%,-0.4%,29.5,-18.9%,13.1,-24.9
COC(=O)c1ccc(CSc2ccc(N)cc2)cc1,53.1%,36.2%,60.6,40.1%,46.1,68.5
CC12CC(O)C(C=C1c1ccccc1)C2(C)C (stereo not given),-7.55%,-0.95%,0.85,-14%,-13.1,1.45
Cc1c(/C=N/NC(=O)c2ccc(Cl)cc2)c(=O)n(-c2ccccc2)n1C,-43%,-20.9%,-53.4,-32.4%,-52,-65.2
CC(C)N(C(=O)C12C3C4C1(I)C1C2C3(I)C41C(=O)N(C(C)C)C(C)C)C(C)C (stereo not given),-9.55%,23.1%,25.9,18.6%,-0.25,-12.2
C/C(=N/NS(=O)(=O)c1ccc(C)cc1)C(=NO)/C(C)=N\NS(=O)(=O)c1ccc(C)cc1,55.6%,70.2% (active),45.4,86.2% (active),49.9,60.5
Cc1ccc(C(=O)Nc2ccc(CP(=O)(O)O)cc2CP(=O)(O)O)cc1N,-25.1%,-14.8%,19.3,6.05%,-14.7,1.8

Structure (SMILES),growth inhibition [1],growth inhibition [2],growth inhibition [3] [%],growth inhibition [4],growth inhibition [5] [%],growth inhibition [6] [%]
O=C(Nn1c(=S)[nH][nH]c1=S)c1ccccc1,17.1%,-4.05%,-2.35,-12.2%,-14.5,21.4
Cc1ccc(S(=O)(=O)CC(=O)CC(=O)C(=O)Nc2ccc(Cl)cc2C)cc1,11.2%,-0.3%,-7.95,-22.4%,-0.75,27.3
ClC(Cl)(Cl)SSC(=Nc1ccccc1)SSC(Cl)(Cl)Cl,70.8% (active),21.4%,51.6,-0.8%,64.3,69.5
N#CCC(=O)N1CCCCCCC1,20.4%,-8.9%,2.7,0%,6.05,0
CCCCCCCCCCCCCCCCS(=O)(=O)c1ccc(S(=O)(=O)CS(C)(=O)=O)cc1[N+](=O)[O-],-5.55%,-16.2%,9.85,0.85%,21.1,15.3
O=c1c2ccccc2nc2sc3nc4ccccc4c(=O)n3n12,4%,-10.8%,-8.85,-56%,-4.2,-11.8
O=C(Oc1ccco1)c1ccc([N+](=O)[O-])cc1,2.55%,0.6%,-4.7,-17.2%,0.1,-9.8
COc1cc([C@@H]2C3C(=O)c4ccccc4C3[C@@H](c3cc(OC)c(OC)c(OC)c3)C23Cc2ccccc2C3=O)cc(OC)c1OC (stereo not given in full),-6.5%,-0.95%,-11.2,4.55%,23.4,16
CCOC(=O)C1=C(C(C)=O)C(c2ccccc2[N+](=O)[O-])C(C(C)=O)=C(C(=O)OCC)N1,-7.35%,10.4%,-9.2,-6.85%,-9,9.25
OC1C(OCc2ccccc2)OC(COCc2ccccc2)C(OC2OC(COCc3ccccc3)C(OCc3ccccc3)C(OCc3ccccc3)C2OCc2ccccc2)C1OCc1ccccc1 (stereo not given),-2.1%,-9.85%,-13.8,-8.65%,-3.3,-3.6
c1cn(C23C4C5C6C4C2C6C53)cn1 (stereo not given),2.65%,-11.2%,2.5,18.1%,-6,15.9
CCC(C)NC(=O)c1ccc(Cl)cc1Cl (stereo not given),15.8%,-18.5%,-12.7,-68.5%,-28.9,-22.6
C/C=C(\CC)C(C#N)(CCC)C(=O)OCC (stereo not given),-10.2%,-17.6%,-21.2,-9%,-33.1,-17.6
N#CC1(c2ccccc2)OC1(C#N)c1ccccc1 (stereo not given),3.1%,-14.6%,-4.8,-22.2%,-11.2,-7.6
CCOC(=O)C(O)Cc1ccc(N)cc1 (stereo not given),5.8%,12.2%,12.3,9.85%,12.8,2.85
C/C(C=C1C(=O)NC(=S)NC1=O)=C\c1ccccc1,13.5%,-2.55%,8.35,-4.55%,-8.5,14.1
Cc1ccc(C(=O)CC2=NC3NN(c4ccccc4)C(=O)C3=C2CC(=O)c2ccc(C)cc2)cc1 (stereo not given),38%,2.4%,4.55,-13.1%,-9.05,45.3
CC(=O)C(/C=N\N=C(/C)c1cn[nH]c1C)=C(/C)O,-54.8%,-21.6%,-18.7,-58.1%,8.6,-18.6
O=C1NCCN(CCc2ccccc2)C1c1ccccc1 (stereo not given),-9.6%,0.95%,-8.85,-31.9%,15,-6.05
O=C(O)c1cocc1C(=O)O,3.2%,-3.4%,-13.6,-14.8%,-2.65,-3.95
